# From PubChem BioAssay AID493201 (National Center for Advancing Translational Sciences (NCATS), 2011)
# Results filed as inconclusive are left out. A call without a number means that no potency is given here. Calls of active or inactive are those of the source. The call rests on the fitted dose curve; in most records, active means well fitted activation curve with a large enough effect; inconclusive means small, poorly fitted or top-dose-only effect; inactive means no such curve, though single readings can be large or run the other way.
# Experiment: qHTS Assay for Identifying a Potential Treatment of Ataxia-Telangiectasia: Secondary assay (no NCS) hit validation;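 further: phosphorylated KAP1 signal as a proxy for ATM-like kinase activity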
# Conditions: A-T patient fibroblasts, AlphaLISA, no DNA damage added, 90 min; series mostly up to 76.9 µM
# Procedure, shortened: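 Without NCS-induced DNA breaks, ATM-like activity scored as phospho-KAP1 AlphaLISA signal (pKAP1/total KAP1 bead pair) in ATM-null F2112 fibroblasts; compound series up to 76.7 uM final, 37C incubation, lysates read on AlphaScreen protocol.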
# Potency means the concentration at half of the fitted maximal effect.
row,SMILES,Potency
1,O=C(CNCc1cccs1)Nc1ccc(OC(F)(F)F)cc1,inactive
2,Clc1cccc(CN2CCC(Cc3ccccc3)CC2)c1,inactive
3,CCC(C)NC(=O)c1cn(CCOC)c(=O)c2c1c1ccccc1n2C (centres undefined),inactive
4,COc1ccc(Cl)cc1NC(=O)C[n+]1cccc(C)c1,inactive
5,Cc1cc2c(c(=O)o1)C(CCC1CCCCC1)C(C#N)=C(N)O2 (centres undefined),inactive
6,CCC[C@H]1CCCC/C=C\CCCC(=O)OCCN1C(=O)OC(C)(C)C,inactive
7,O=C(NC(=O)c1c(F)cccc1F)Nc1ccccc1SC(F)F,inactive
8,COc1cccc(CN(C)CC(=O)NCc2ccc(F)cc2)c1OC,inactive
9,CC1=C/C(=C\C=C(C#N)C#N)N(C)c2ccccc21,inactive
10,Cc1nnc(SCC(=O)NC(=O)Nc2ccc3c(c2)OCCO3)n1N,inactive
11,CCn1nc(C)c(CNC(=O)c2cc(COc3ccc(F)cc3Cl)on2)c1C,inactive
12,C=CCOC(=O)C1=C[C@H](c2coc3ccccc3c2=O)C[C@H](OCc2ccc(CO)cc2)O1,inactive
13,CCOC(=O)c1c(CSc2ccsc2)n(C)c2cc(Br)c(O)c(CN(C)C)c12,26 µM (active)
14,Cc1ccc(NC(=O)NC(=O)N(C(C)C)S(C)(=O)=O)nc1,inactive
